A selection: hits, their analogues and other compounds. The true share with any hit is near 28%.
CYP2C19 inh: blockers of cytochrome P450 2C19 activity – biochemical, luminescence, ADME assay, primary screen; CYP2C19 Supersomes, luciferin-H EGE luminescence, 30 min; inhibition, % at 5 µM; P33261; 96,000 compounds, 21% hits; AID 778, 2007;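 active = CYP2C19 inhibition above a set limit at 5 µM in the primary screen, cut at about 50% in these data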
CYP2C9 inhib: blockers of cytochrome P450 2C9 activity – biochemical, luminescence, ADME assay, primary screen; P11712; CYP2C9 Supersomes, luciferin-H conversion; inhibition, % at 5 µM; 96,000 compounds, 20% hits;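 active = blocking of liver enzyme CYP2C9 beyond about 50% at 5 µM, limit read from the data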
CYP2C19 act: human CYP2C19 activators, primary screen, biochemical, luminescence. Cytochrome P450 2C19 (Homo sapiens), P33261. recombinant CYP2C19, luciferin-H EGE luminescence; stronger effect = higher value; 0 = fully inhibited enzyme, 1 = untreated enzyme. activation factor at 5 µM. 96,000 tested, under 10 active. AID 1025, 2008;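 active = activation factor of at least 2 at 5 µM in the primary screen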
DAT uptake mod: changed hDAT dopamine uptake under cocaine IC80, either direction, primary screen, cocaine antagonist project, cell-based, LLC-PK1 hDAT, [14C]-dopamine uptake, MLSMR; Sodium-dependent dopamine transporter (Homo sapiens), Q01959; LLC-PK1 hDAT cells, [14C]-dopamine uptake with cocaine IC80; actives deviate in either direction; B-score at 10 µM; 110,000 compounds, 1.3% hits;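 active = Z score or B-score, a plate-position-corrected score, falls beyond the plate's 99.7% confidence bounds, in either direction; inactive = both scores lie inside the 99.7% bounds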
CYP2C9 act: human CYP2C9 activators, primary screen, biochemical, luminescence; Cytochrome P450 2C9 (Homo sapiens), P11712; recombinant CYP2C9, luciferin-H conversion; stronger effect = higher value; factor 1 = untreated enzyme, 0 = blocked; activation factor at 5 µM; 96,000 compounds, 1.4% hits; AID 1024, 2008;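 active = activation factor of 2 or more for CYP2C9 at a 5 µM dose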
D1 mod: D1 CRE-luciferase signal change, two-sided – cell-based, HEK293 D1, dopamine EC30, D1 allosteric modulator project, primary screen; D(1A) dopamine receptor (Homo sapiens), P21728; 58,000 compounds, 5.9% hits; B-score at 10 µM; dopamine EC30 potentiation; actives deviate in either direction;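 active = luminescence count or its row- and column-corrected plate score outside the 99.7% band of the plate's sample wells, on either side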
Target sequence (P21728 whole entry, looked up): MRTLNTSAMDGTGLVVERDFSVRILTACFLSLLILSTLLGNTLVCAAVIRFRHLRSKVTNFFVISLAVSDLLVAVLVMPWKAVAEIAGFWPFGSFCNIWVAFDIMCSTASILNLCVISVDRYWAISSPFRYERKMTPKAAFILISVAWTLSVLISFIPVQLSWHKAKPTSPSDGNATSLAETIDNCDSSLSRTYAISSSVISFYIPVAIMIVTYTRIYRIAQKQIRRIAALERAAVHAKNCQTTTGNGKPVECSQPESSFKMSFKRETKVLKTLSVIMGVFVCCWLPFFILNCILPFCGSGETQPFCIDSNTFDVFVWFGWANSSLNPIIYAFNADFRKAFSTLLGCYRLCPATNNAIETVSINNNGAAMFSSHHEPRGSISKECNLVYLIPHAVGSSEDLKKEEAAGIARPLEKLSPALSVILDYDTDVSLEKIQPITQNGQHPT
A number is an active result; - = inactive; . = not tested or not shown.

SMILES	CYP2C19 inh	CYP2C9 inhib	CYP2C19 act	DAT uptake mod	CYP2C9 act	D1 mod
CC(C)NC(=O)C(Sc1ccccc1)c1ccccc1 (stereo not drawn)	96.3	62.1	-	-	-	.
C=CCn1c(COc2ccc3c(c2)CCCC3)nnc1SCC(=O)Nc1cccc(SC)c1	-	50.6	-	-	-	.
O=C(COC(=O)c1ccccc1S(=O)(=O)N1CCCCC1)NCC(F)(F)F	-	70.0	-	-	-	-
N#Cc1c(NCCCO)nc(-c2ccccc2)c2c1CCCC2	92.7	97.2	-	-	-	.
CCOC(=O)c1cnc2ccc(OCC)cc2c1N1CCN(c2ccccc2OC)CC1	77	94	-	-	-	.
CC1(C)Cc2c(C#N)c(N3CCN(C(=O)c4ccccc4Cl)CC3)nc(-c3ccco3)c2CS1	-	70	-	-	-	.
CCc1cc(-c2n[nH]c(C)c2Oc2ccc(C(C)C)cc2)c(O)cc1O	67	83	-	-	-	.
CCOC(=O)c1ccc(N2C(=O)c3n[nH]c(C)c3C2c2ccc(OC)cc2)cc1 (stereo not drawn)	90.5	93.3	-	-	-	-
CCOc1ccc(CCNC(=O)c2cc3sccc3n2CC)cc1OCC	50.6	-	-	-	-	.
NCCCC[C@H]1CNC(=S)N1CCCCC1CCCCC1	.	.	.	-	.	.
Cn1cc(-c2nnnn2-c2cccc(C(F)(F)F)c2)c(C(F)(F)F)n1	98.5	-	-	-	-	.
COc1ccc(Cl)cc1NC(=S)N1CCN(c2ccccn2)CC1	56.0	-	-	-	2.5	.
CC1(C)CC(=O)C(C=NCCO)=C(O)C1	-	-	-	-	-	-
COc1cccc(COc2ccccc2C2Nc3ccc(Br)cc3C(=O)N2NC(=O)c2ccncc2)c1 (stereo not drawn)	69	85	-	.	-	.
COc1ccc(NC(=O)c2sccc2SCc2cccc(C(F)(F)F)c2)cc1	50.5	68.8	-	-	-	.
C=C(C)CSc1nc2c(c(=O)[nH]c(=O)n2C)n1Cc1ccccc1	.	.	.	-	.	11
Cc1ccc(C)c(NC(=S)NC(NC(=O)Cc2ccccc2)C(Cl)(Cl)Cl)c1 (stereo not drawn)	50.2	-	-	-	-	.
CC(C)CC1(C(=O)NCCN2CCOCC2)C=CCN1C(=O)c1ccccc1 (stereo not drawn)	.	.	.	-	.	.
O=C(Nc1ccc(Cn2nnc3ccccc32)cc1)c1ccco1	-	-	-	-	-	-
CCCCNC(=O)OCC(CC)NC(=O)OC(C)C (stereo not drawn)	53	-	-	-	-	-
CCc1ccc2oc(-c3cc(N)ccc3Cl)nc2c1	53.0	-	-	-	-	-
CCOC(=O)Nc1cc(C(=O)OC)cc(C(=O)OC)c1	-	-	-	-	-	-
O=S(=O)(/C=C/c1ccccc1)N1CCN(c2ccc(F)cc2)CC1	-	-	-	-	-	.
COC(=O)C(C)Sc1nc(N)c(NC(=O)c2ccco2)c(=O)[nH]1 (stereo not drawn)	.	.	.	-	.	.
Cc1cc(NC(=O)CCC(=O)N(CC(=O)NC2CCCC2)Cc2ccccc2Cl)no1	-	57.5	-	-	-	-
SMILES	CYP2C19 inh	CYP2C9 inhib	CYP2C19 act	DAT uptake mod	CYP2C9 act	D1 mod
CC1(C)Cc2c(cnn2-c2ccccc2)-c2c1c1ccccc1n2CC(O)CBr (stereo not drawn)	52.6	54.8	-	-	-	.
COc1ccc(NC(=O)CN2CCN(S(=O)(=O)c3ccc(Cl)cc3)CC2)cc1	81.1	-	-	-	-	-
CCn1nnc(-c2ccccc2NS(=O)(=O)c2ccc(C(=O)OC)cc2)n1	98	73	-	-	-	-
Cc1cc2c(c(Sc3ccccc3)n1)C(=O)OC2	50	-	-	-	-	-
CC1Cc2ccccc2N1C(=O)C1CCCN(S(=O)(=O)c2cccc3cccnc23)C1 (stereo not drawn)	78	-	-	-	-	-
CCC(C)NC(=O)c1ccccc1NC(=O)CN(c1ccc(OC)cc1)S(C)(=O)=O (stereo not drawn)	72	98	-	-	-	.
CCN(CC)S(=O)(=O)c1c(Br)cc(C)cc1Br	-	-	-	-	2.5	.
O=[N+]([O-])c1cc(S(=O)(=O)Nc2cccc(C(F)(F)F)c2)ccc1-n1nnc2ccccc21	93.3	97.9	-	-	-	.
Cc1ccc(C(=O)NC(=S)Nc2cccc3c(C)cc(C)nc23)cc1	-	-	-	-	-	.
O=S(=O)(NCc1ccc(Cl)cc1)c1cnc[nH]1	78	95	-	-	-	-
COC1=C(OC)c2ccccc2C(C(=O)O)N/C1=C(/C)Nc1ccncc1 (stereo not drawn)	-	-	-	-	-	-
COc1cc(C)c(Cl)cc1S(=O)(=O)n1ccnc1C	92.4	-	-	-	-	.
Cc1ccc(C(=O)OCC(=O)Nc2ccc(N(C)C)cc2)cc1NC(=O)c1ccco1	-	-	-	-	-	.
COc1ccc(C2/C=C\CN(C(=O)C3CC3)CC(=O)N2Cc2ccc(F)cc2)cc1 (stereo not drawn)	.	.	.	-	.	.
CCCN1CCN(C(=O)Cn2cccc2C(=O)c2ccccc2)CC1	.	.	.	-	.	-
O=C(NC1CCCCC1)c1ccc(COCC(F)(F)F)o1	-	-	-	-	-	.
O=C(NCC(=O)N(CCc1ccccc1)C(C(=O)NC1CCCC1)c1cccnc1)c1ccco1 (stereo not drawn)	54	52	-	-	-	-
Cc1ccc(C)c2[nH]c(=O)c(CCNC(=O)c3cc4ccccc4o3)cc12	-	51.5	-	-	-	-
C#CCNC(=O)C1=C[C@@H](c2coc3ccccc3c2=O)C[C@@H](OCCCCO)O1	.	.	.	-	.	.
O=C(Nc1ccccc1)C1=C[C@H](c2ccc(Br)cc2)C[C@H](OCc2ccc(CO)cc2)O1	.	.	.	-	.	.
CC1(C)C(c2ccc(Cl)cc2)=[N+]([O-])C2(CCCC/C2=N\O)N1O (stereo not drawn)	-	-	-	-	-	-
CCCOc1ccc(C(=O)C(CN2CCOCC2)c2ccccc2)cc1 (stereo not drawn)	.	.	.	-	.	.
COc1ccc(N2C(=O)CCC(C(=O)Nc3cccc(C)n3)C2c2ccc(OC)c(OC)c2)cc1 (stereo not drawn)	-	-	-	-	-	.
